# Assay outcomes deposited in PubChem BioAssay by National Center for Advancing Translational Sciences (NCATS).
# This is a sample that favours compounds with a hit; in the whole collection about 18% have one here.
# LDHA inh = blocks human lactate dehydrogenase A; activity change, % (values are at about 110 or 230 µM); P00338; AID 1347041; actives 0.15% (n = 480,000); purified LDHA, NADH/diaphorase-resazurin fluorescence; hits give low values; in the data active means activity change below about -30%; inconclusive means mostly about -25% to -30%;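 further: plate controls were DMSO wells for no effect and wells without enzyme for full effect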
#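 LDH5 2 nM; NADH 0.06 mM, pyruvate 0.2 mM; 200 mM Tris pH 7.4, EDTA, Tween-20; 5 min RT. Detection: diaphorase 0.133 mg/mL + resazurin 37 µM, fluorescence ex540/em590 at 0 and 20 min; normalized to enzyme-free and DMSO wells.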
# Gal4-VP16 FLuc = counter-screen for ROR gamma inhibitors: Gal4-VP16 reporter; actives 3.5% (n = 310,000); Potency, µM (series often up to 53.6 µM), for the others: top-dose activity, negative = inhibition, usual class: inhibitors; Drosophila S2 Gal4-VP16 UAS-luciferase, luminescence, 20 h;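 further: Gal4-VP16 expression switched on by copper sulfate through the metallothionein promoter; potency means the concentration at half of the fitted maximal effect; nearly all actives have a fitted effect of over 50% in size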
# IL1B secr inh = inflammasome signaling inhibition, IL-1 beta readout. THP-1 LPS/ATP IL-1B secretion, AlphaLISA, 16 h; hits give low values. activity change, % at 57.5 µM. actives 4.7% (n = 360,000). AID 743279; in the data active means activity change below about -50%; inconclusive means mostly about -30% to -49%
#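 THP-1 cells pretreated 1 hr with compounds (up to 57.5 uM final), then stimulated with LPS (250 ng/mL final) plus ATP (1.25 mM final); secreted IL-1B measured by AlphaLISA after 16 hr, decreased signal indicating inhibition.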
# RORgamma inh = blocks mouse ROR gamma transcriptional activity; Drosophila S2 Gal4-RORgamma UAS-luciferase reporter, 20 h; AID 2551; P51450; Potency, µM (highest dose often 53.6 µM), without a hit: top-dose activity change, negative = inhibition, most hits filed as inhibitors; actives 5.4% (n = 310,000); further: potency means the concentration at half of the fitted maximal effect; nearly all actives have a fitted effect of over 60% in size
# Target sequence (P51450 whole entry, looked up, the tested form may be a part): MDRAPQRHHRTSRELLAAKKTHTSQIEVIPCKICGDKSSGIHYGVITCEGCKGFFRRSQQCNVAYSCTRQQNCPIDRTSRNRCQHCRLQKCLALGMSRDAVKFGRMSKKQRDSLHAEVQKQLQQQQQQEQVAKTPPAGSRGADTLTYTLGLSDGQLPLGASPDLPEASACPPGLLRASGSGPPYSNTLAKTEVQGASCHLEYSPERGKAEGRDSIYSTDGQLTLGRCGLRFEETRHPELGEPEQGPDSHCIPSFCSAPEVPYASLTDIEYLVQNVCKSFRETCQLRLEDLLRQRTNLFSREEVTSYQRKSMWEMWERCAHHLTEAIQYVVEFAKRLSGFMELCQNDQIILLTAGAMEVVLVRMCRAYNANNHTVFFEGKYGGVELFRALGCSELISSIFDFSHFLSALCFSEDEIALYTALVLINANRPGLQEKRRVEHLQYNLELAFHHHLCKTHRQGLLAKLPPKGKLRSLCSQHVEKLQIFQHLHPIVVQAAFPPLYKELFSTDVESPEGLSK
#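 Stable Schneider cell line, Gal4 DNA-binding domain fused to ROR gamma, UAS-luciferase. Cmpd 1 hr RT → CuSO4 700 uM final → 20 hr RT → luciferase reagent 10 min → luminescence.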
# DT40 TDP1 no CPT = qHTS for Inhibitors of human tyrosyl-DNA phosphodiesterase 1 (TDP1): qHTS in cells in absence of CPT. DT40 Tdp1-/- hTDP1 cells, no CPT, ATP luminescence, 48 h. Potency, µM (titrated, usually from 46.2 µM), without a hit: at the top dose activity change, negative = growth inhibition, usual class: inhibitors. actives 15% (n = 420,000). AID 686978, 2013; further: potency means the concentration at half of the fitted maximal effect; nearly all actives have a fitted effect of over 55% in size
#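 No-CPT arm: Tdp1-/-;hTDP1 DT40 cells (400/well) plus compounds, incubated ≥48 hr at 37 °C. Readout CellTiter-Glo luminescence.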
# TDP1 cell CPT = DT40-hTDP1 cell growth loss with CPT | chicken DT40 Tdp1-/-;hTDP1 cells + 20 nM CPT, ATP luminescence, 48 h | Potency, µM (series often up to 46.2 µM), for the others: at the top dose activity change, negative = growth inhibition, most hits filed as inhibitors | actives 12% (n = 420,000); further: potency means the concentration at half of the fitted maximal effect; nearly all actives have a fitted effect of over 55% in size
#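 Chicken DT40 Tdp1-/- cells complemented with human TDP1, 400 cells/well, exposed to compounds plus 20 nM camptothecin for at least 48 h at 37 C; viability read as ATP content by CellTiter-Glo luminescence.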
# * hit, by the source's call; ? = inconclusive; nt = not tested or not shown; [ ] = another dose, or the depositor's remark. Unless noted, the call rests on the fitted dose curve; in most records, active means well fitted curve in the direction sought with a large enough effect; inconclusive means small, poorly fitted or top-dose-only effect, or another doubt; inactive means no such curve, though single readings can be large; an effect the other way counts as inactive or inconclusive. Unless noted, on the % scale 0 is the no-effect control and ±100 the full control effect.
SMILES,LDHA inh,Gal4-VP16 FLuc,IL1B secr inh,RORgamma inh,DT40 TDP1 no CPT,TDP1 cell CPT
Cn1nc2c(c1C(=O)N1CCCC(C(=O)c3cc(F)ccc3F)C1)CCCC2 (stereo not drawn),-0.9,-10.0%,7.2,?,-36.1%,16.4µM*
COc1cccc(C(C(=O)NC(C)(C)C)N(Cc2ccc(C)cc2)C(=O)CCC(=O)Nc2cc(C)on2)c1OC (stereo not drawn),-8.3,9.8%,-11.0,0.0%,?,?
CC(C)(C)c1ccc(C(O)c2ncc(-c3cccc(F)c3)[nH]2)cc1 (stereo not drawn),-1.3,nt,-28.3,nt,?,14.6µM*
CCOc1ccccc1/C=N/O,11.3,nt,nt,nt,nt,nt
Clc1ccc(C2C=C(c3ccccc3)Nc3ncnn32)c(Cl)c1 (stereo not drawn),-4.6,nt,nt,nt,nt,nt
CC(C)(C)c1ccc(C(=O)C[n+]2ccc(Cl)c3ccc(Cl)cc32)cc1,nt,nt,nt,nt,0.355µM*,0.891µM*
COc1ccc(C2=NS(=O)(=O)N(C)C(C(=O)NC(C)C)=C2)cc1OC,2.5,nt,nt,nt,nt,nt
CCN(C(=O)c1cc2c(=O)n(CC)c3ccccc3c2s1)c1cccc(C)c1,3.7,nt,nt,nt,nt,nt
O=C(Nc1cccc(-c2nc3ccccc3o2)c1)C1CCCC1,-5.1,nt,nt,nt,nt,nt
C[C@@]12C(=O)N(Cc3ccco3)CC(=O)N1[C@H]1c3cc(Cl)ccc3OC[C@@H]1[C@@H]2c1ccccc1,-2.1,nt,?,nt,?,?
Cc1ccc2c(CN3CCN(S(=O)(=O)c4ccc(Cl)cc4)CC3)cc(=O)oc2c1C,-1.5,nt,12.8,nt,16.4µM*,?
CCC(CC)C(=O)c1c[nH]c(C(=O)NC2CCCCCC2)c1,-2.6,-1.1%,-66.1*,44.3%,1.7%,-7.8%
COc1ccc2occ(C(=O)c3coc4ccc(O)c(CN(C)C)c34)c2c1,26.7,?,-1.7,-5.0%,?,16.4µM*
O=C(Nc1nc2c(F)cc(F)cc2s1)c1ccc([N+](=O)[O-])o1,-9.5,?,0.0,-32.3%,10.3µM*,14.6µM*
CCCCCCCN1C(Nc2ccccc2)=NC[C@@H]1CC(C)C,-4.5,0.2%,-77.8*,-11.0%,16.4µM*,11.6µM*
CC1CCCC(C)N1C(=O)Cn1cc(C#N)c2ccccc21 (stereo not drawn),-0.4,4.5%,34.0,-13.4%,-18.5%,-4.8%
CC1=CC(C)(C)N2C(=O)C(=O)c3cc(OC(=O)c4ccco4)cc1c32,11.6,11.2%,38.0,34.2%,1.16µM*,0.651µM*
COc1ccc(OC)c(NC(=O)c2cccnc2)c1,1.7,2.3%,-5.2,8.2%,-5.3%,8.3%
CC1CN(c2ncnc3c2oc2ccccc23)CC(C)O1 (stereo not drawn),-3.0,2.5%,-1.5,-33.4%,20.6µM*,?
CC(C)CCCN1C(Nc2ccccc2)=NC[C@@H]1C,-8.6,3.3%,6.4,-22.1%,-16.4%,?
COc1ccc(OC)c(C(=O)c2ccccc2)c1,2.4,2.8%,0.0,?,-12.9%,-11.7%
CCn1ccnc1CN1CCC(CO)(CCOc2ccccc2)CC1,-5.6,-2.9%,8.2,-28.7%,-7.8%,11.2%
Cc1cc(C(C)(C)C)oc1C(=O)N(CC(=O)NC1CCCC1)c1cccc(C(F)(F)F)c1,-8.2,-17.9%,-21.3,-1.1%,?,18.4µM*
CCn1cc(/C=N\NC(=O)c2cc(-c3ccccc3OC)nc3ccccc23)c(C)n1,-8.2,?,-1.9,?,16.4µM*,?
Nc1nc(-c2cc3ccccc3o2)cs1,-8.7,-14.8%,-75.3*,-2.2%,-16.0%,6.1%
Cc1nc(Nc2nc(CSc3ccc(Cl)cc3)cc(=O)[nH]2)nc2ccccc12,-8.2,-4.3%,9.5,-2.2%,?,-25.4%
CN(Cc1ccsc1)C(=O)/C=C/c1cccc2ccccc12,4.8,nt,nt,nt,nt,nt
COc1ccccc1CNC(=O)CCn1c(=O)c2ccccc2n(CC(=O)Nc2cc(Cl)ccc2C)c1=O,-0.5,nt,nt,nt,?,-28.0%
Cc1ccc(Nc2ncnc3sccc23)c(C)c1,0.9,10.1%,-15.2,11.4%,?,-21.3%
Cc1ccc(S(=O)(=O)Nc2ccc3c(c2)n(C)c(=O)n3C)cc1,2.8,?,-3.0,35.4%,?,10.3µM*
